Results: the supplement of paper PMC11732987, “Enantioselective OTUD7B fragment discovery through chemoproteomics screening and high-throughput optimisation” (Communications Chemistry, 2025)

What was measured:
Test in all cases: log2 ratio of Biotin-Ahx-Ub-VS probe labelling (fragment/DMSO); higher = less target engagement (more negative = stronger competition), active = hit call of the paper (q ≤ 0.05, log2 ratio ≤ -1)
Conditions in all cases: compound concentration: 200 uM; treatment time: 3 h
ALG13 = molecular target: T1, ALG13 (UniProt Q9NP73)
T1 sequence (whole entry): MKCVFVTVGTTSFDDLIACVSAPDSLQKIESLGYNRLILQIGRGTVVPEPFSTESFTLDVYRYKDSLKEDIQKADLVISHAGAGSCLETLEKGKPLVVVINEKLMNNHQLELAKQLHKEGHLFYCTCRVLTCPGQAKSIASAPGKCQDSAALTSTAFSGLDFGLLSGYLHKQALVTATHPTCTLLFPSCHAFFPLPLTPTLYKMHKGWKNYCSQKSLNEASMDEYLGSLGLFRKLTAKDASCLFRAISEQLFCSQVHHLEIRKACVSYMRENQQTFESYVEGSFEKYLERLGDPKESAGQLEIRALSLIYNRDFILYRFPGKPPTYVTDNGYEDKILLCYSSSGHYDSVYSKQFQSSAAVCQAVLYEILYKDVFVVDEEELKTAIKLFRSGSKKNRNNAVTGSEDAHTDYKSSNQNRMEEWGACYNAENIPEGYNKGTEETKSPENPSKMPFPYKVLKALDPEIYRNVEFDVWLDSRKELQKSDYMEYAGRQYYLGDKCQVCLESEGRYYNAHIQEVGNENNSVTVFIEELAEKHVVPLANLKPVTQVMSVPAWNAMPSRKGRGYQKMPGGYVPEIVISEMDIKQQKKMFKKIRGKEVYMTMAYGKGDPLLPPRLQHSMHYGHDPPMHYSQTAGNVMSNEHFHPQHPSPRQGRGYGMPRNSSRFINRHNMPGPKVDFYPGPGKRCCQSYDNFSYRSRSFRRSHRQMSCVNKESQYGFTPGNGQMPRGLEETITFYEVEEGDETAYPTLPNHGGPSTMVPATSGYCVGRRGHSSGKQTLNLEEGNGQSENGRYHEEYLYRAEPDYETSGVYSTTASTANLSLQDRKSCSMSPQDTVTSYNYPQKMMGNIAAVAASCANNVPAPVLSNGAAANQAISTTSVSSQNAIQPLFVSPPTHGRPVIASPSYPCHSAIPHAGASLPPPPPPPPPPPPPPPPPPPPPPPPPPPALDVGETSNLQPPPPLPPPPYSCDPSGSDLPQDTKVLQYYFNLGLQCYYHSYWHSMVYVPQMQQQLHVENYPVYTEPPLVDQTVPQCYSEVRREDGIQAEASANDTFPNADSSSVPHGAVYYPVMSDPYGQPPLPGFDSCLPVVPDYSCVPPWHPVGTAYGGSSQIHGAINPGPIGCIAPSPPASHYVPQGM
Summary of the method: (§1)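 Each value is an average log2 ratio of fragment to vehicle, tested by unpaired t-test. The underlying Spectronaut label-free quantities were global-median-normalised, and only proteins with ≥2 unique peptides were included. Triplicate HEK293T lysate samples (495 µg) were exposed to fragment at 200 µM or vehicle for 3 h, then to Biotin-Ahx-Ub-VS at 0.5 µM final for 1 h, before NeutrAvidin enrichment of labelled DUBs, LysC and trypsin digestion, and diaPASEF LC-MS/MS.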

ATXN3 = ATXN3 (UniProt P54252)
ATXN3, sequence (P54252 whole entry): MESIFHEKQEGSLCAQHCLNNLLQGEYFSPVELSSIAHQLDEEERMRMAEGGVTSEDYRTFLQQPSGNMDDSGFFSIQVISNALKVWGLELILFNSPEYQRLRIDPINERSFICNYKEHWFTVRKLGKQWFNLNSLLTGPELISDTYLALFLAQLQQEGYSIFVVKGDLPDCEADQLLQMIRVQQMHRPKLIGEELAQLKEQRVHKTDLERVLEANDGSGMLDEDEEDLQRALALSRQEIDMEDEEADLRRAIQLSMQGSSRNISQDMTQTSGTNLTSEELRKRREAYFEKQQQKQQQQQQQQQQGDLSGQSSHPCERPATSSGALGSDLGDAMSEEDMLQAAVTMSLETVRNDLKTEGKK
Summary of the method: as §1

BAP1 = molecular target: T2, BAP1 (UniProt Q92560)
T2 sequence (whole entry): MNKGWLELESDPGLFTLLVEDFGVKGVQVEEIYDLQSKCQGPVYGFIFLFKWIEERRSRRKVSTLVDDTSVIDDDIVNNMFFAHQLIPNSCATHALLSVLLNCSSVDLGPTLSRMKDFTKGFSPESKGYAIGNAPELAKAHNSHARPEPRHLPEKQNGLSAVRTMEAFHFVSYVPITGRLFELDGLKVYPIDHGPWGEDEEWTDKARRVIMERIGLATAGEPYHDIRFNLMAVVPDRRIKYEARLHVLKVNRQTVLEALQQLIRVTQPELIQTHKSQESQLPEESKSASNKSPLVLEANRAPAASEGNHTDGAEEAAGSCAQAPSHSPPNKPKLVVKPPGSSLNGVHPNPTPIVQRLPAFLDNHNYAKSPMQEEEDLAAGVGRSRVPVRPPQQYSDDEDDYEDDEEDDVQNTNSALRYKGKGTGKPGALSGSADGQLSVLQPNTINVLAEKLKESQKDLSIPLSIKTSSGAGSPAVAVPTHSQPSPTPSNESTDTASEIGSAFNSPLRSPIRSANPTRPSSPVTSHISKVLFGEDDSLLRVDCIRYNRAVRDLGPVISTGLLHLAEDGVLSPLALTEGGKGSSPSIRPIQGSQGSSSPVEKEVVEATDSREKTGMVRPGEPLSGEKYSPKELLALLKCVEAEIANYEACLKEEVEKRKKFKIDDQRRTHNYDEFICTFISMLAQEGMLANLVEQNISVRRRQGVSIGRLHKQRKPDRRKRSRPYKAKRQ
Summary of the method: as §1

EIF3F = EIF3F (UniProt O00303)
EIF3F, sequence (O00303 whole entry): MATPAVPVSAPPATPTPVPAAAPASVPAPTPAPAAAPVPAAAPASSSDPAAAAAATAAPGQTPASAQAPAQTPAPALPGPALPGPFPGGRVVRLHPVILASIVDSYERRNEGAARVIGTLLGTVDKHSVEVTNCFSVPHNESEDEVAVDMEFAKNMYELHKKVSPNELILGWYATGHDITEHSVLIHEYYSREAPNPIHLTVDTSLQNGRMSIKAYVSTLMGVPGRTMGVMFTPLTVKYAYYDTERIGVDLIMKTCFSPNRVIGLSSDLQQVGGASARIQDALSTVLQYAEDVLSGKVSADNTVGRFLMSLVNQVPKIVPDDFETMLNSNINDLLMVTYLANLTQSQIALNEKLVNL
Summary of the method: as §1

EIF3H = EIF3H (UniProt O15372)
EIF3H, sequence (O15372 whole entry): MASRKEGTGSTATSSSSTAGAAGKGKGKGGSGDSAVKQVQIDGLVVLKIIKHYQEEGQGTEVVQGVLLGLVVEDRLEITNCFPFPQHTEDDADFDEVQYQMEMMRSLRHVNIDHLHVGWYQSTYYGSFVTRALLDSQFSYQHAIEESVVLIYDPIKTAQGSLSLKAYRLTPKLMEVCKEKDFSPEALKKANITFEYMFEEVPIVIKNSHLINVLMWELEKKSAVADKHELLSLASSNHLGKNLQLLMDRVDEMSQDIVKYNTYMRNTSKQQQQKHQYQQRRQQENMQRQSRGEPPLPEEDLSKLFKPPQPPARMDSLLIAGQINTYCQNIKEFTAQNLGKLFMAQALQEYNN
Summary of the method: as §1

FAM105A = molecular target: T3, FAM105A (UniProt Q9NUU6)
T3 sequence (whole entry): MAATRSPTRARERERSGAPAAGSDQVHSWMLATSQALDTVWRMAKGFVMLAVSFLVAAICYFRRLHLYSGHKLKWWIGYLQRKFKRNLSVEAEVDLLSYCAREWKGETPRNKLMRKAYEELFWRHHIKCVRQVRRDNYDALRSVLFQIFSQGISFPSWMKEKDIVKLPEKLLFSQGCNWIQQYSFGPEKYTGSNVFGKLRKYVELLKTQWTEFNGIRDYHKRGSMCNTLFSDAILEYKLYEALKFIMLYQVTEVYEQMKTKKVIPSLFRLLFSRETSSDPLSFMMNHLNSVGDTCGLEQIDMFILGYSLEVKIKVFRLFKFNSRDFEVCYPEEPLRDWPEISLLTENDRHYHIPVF
Summary of the method: as §1

OTUB1 = OTUB1 (UniProt Q96FW1)
OTUB1, sequence (Q96FW1 whole entry): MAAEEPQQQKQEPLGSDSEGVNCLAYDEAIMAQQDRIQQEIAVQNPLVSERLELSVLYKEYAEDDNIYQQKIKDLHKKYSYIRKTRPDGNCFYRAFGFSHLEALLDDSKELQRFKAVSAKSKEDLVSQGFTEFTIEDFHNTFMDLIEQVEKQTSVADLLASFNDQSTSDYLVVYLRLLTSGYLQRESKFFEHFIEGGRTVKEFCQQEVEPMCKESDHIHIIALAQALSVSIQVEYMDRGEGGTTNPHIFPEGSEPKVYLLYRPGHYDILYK
Summary of the method: as §1

OTUD4 = molecular target: T4, OTUD4 (UniProt Q01804)
T4 sequence (whole entry): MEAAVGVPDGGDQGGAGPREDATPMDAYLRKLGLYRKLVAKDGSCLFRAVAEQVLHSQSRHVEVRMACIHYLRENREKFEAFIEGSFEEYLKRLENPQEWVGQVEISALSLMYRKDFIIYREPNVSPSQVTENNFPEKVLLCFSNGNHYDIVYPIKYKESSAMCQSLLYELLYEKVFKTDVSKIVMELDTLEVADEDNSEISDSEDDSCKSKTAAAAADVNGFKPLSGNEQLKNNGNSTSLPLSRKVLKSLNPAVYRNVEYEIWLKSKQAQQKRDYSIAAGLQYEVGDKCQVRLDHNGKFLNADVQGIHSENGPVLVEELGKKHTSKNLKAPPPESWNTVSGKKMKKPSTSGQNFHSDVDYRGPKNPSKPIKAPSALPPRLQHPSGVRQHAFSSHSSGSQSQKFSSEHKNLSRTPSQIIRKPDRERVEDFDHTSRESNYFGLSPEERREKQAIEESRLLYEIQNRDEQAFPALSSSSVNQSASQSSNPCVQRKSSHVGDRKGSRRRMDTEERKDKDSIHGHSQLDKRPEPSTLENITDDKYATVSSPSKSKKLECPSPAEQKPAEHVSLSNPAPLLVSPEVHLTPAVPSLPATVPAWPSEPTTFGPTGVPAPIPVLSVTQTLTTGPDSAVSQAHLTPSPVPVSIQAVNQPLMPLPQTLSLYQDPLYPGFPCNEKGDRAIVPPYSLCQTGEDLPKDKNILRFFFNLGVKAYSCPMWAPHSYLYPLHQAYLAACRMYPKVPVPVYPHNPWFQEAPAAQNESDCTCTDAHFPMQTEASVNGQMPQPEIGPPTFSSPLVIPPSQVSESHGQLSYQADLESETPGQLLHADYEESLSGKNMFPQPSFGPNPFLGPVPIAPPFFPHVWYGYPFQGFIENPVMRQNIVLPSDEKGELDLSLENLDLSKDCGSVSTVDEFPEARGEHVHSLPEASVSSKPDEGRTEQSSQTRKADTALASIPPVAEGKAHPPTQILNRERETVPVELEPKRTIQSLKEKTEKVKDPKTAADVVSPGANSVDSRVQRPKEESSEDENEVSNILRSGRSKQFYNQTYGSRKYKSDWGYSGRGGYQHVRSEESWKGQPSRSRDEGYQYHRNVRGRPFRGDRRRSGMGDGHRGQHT
Summary of the method: as §1

OTUD5 = molecular target: T5, OTUD5 (UniProt Q96G74)
T5 sequence (whole entry): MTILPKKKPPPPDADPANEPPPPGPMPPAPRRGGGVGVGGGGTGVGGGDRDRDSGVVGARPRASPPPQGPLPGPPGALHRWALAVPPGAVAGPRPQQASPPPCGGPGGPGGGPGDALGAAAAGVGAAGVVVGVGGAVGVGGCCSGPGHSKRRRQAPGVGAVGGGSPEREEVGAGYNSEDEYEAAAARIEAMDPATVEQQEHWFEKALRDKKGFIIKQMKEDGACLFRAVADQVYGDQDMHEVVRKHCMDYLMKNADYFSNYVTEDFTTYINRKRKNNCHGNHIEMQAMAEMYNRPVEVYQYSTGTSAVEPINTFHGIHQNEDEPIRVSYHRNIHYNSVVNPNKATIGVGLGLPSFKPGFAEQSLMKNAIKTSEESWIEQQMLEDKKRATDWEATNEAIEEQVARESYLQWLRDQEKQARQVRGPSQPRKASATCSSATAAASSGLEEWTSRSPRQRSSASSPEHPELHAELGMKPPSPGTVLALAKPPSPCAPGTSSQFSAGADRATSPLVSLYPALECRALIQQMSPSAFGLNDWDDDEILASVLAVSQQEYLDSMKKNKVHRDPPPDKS
Summary of the method: as §1

Measured: log2 ratio of Biotin-Ahx-Ub-VS probe labelling

Cl.O=C(CCl)NC1(c2ncccn2)CCC1
inactive: ALG13 0.0863 | ATXN3 0.0333 | BAP1 -0.171 | EIF3F -0.137 | EIF3H 0.137 | FAM105A -0.242 | OTUB1 -0.293 | OTUD4 -0.17 | OTUD5 0.0342
